For some assays here: Entries with a potency or affinity are not part of this list. Active and inactive are the calls of the source.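 The calls were made as follows, unless noted: active = primary screen hit whose fluorescence ratio, in both repeats, exceeds the weak agonist control mean by 3 SD; inactive = the rest.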
What was measured:
[1] = test system: TRPC4 beta (transient receptor potential cation channel C4), mouse; test: activators of mouse TRPC4 channel, confirmation, cell-based, Fluo4 calcium, HEK293 TRPC4beta/mu-opioid, duplicates, 10 µM (AID 2426;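 active = fluorescence ratio normalized to control raised more than 50% in primary screen plus both repeat runs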); conditions: Fluo4 calcium fluorescence, at 10 µM; active compounds read high
[2] = test system: transient receptor potential cation channel C4 beta (TRPC4), mouse; test: activators of mouse TRPC4 channel, confirmation, cell-based, second round, Fluo4, HEK293 TRPC4beta/mu-opioid, 1 µM (AID 2461;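 active = primary screen active and over 50% activation in each of two duplicate runs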); conditions: Fluo4 calcium fluorescence, at 1 µM; active compounds read high
[3] = test system: TRPC4 (transient receptor potential cation channel C4 beta), mouse; test: positive allosteric modulators of mouse TRPC4, confirmation, cell-based, second round, Fluo-4, HEK293 TRPC4beta/mu-opioid, 1 µM (AID 2554); conditions: DAMGO EC20, Fluo-4 calcium flux, at 1 µM; active compounds read high
[4] = test system: TRPC4 beta (transient receptor potential cation channel C4), mouse; test: positive allosteric modulators of mouse TRPC4, confirmation, cell-based, Fluo-4, HEK293 TRPC4beta/mu-opioid (AID 2555;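 active = primary screen hit whose calcium fluorescence ratio, in both repeats, exceeds the weak agonist control mean by 3 SD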); conditions: DAMGO EC20, Fluo-4 calcium flux, at 10 µM; active compounds read high
[5] = target: Short transient receptor potential channel 4 (Mus musculus) (UniProt Q9QUQ5); test: inhibitors of mouse TRPC4 channel, confirmation, cell-based, Fluo4, HEK293 TRPC4beta/mu-opioid (AID 2636;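 active = calcium signal cut by more than 3 SD below the full-agonist control yet still positive, in both repeats and the earlier primary screen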); conditions: DAMGO, Fluo4 calcium flux, at 10 µM; active compounds read high
Chain of Short transient receptor potential channel 4 (Mus musculus) (Q9QUQ5 whole entry, looked up): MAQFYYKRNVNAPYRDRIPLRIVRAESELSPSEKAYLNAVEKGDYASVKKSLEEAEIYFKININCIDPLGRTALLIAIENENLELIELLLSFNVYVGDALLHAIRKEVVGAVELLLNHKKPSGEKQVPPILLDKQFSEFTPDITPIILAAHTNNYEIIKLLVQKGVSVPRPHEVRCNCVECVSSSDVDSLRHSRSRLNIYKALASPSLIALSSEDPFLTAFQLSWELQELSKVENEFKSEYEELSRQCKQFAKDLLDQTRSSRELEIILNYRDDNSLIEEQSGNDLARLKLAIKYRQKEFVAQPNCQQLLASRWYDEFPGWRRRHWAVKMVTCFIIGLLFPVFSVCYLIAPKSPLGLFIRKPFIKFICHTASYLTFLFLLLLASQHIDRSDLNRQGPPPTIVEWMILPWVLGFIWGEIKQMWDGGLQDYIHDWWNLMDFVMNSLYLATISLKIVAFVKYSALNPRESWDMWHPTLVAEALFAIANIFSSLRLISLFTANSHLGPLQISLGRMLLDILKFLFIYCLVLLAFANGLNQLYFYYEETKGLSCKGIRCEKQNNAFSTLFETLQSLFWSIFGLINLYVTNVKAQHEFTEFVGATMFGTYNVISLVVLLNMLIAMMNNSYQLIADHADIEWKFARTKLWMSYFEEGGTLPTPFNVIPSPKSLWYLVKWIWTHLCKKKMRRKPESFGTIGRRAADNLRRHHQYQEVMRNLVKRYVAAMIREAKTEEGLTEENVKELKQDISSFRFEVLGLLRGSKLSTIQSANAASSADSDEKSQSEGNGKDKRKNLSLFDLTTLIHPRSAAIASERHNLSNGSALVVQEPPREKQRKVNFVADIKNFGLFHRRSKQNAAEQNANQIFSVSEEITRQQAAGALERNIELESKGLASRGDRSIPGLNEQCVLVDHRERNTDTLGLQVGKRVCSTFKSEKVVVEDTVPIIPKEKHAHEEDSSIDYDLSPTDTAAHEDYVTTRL

[6] = target: Short transient receptor potential channel 4 (Mus musculus) (UniProt Q9QUQ5); test: inhibitors of mouse TRPC4 channel, confirmation, cell-based, second round, Fluo4, HEK293 TRPC4beta/mu-opioid, 1 µM (AID 2637;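 active = calcium signal ratio cut to more than 3 SD under the fully stimulated control mean yet still positive, in both repeats and the primary screen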;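 as to inhibition: percent of integrated ratio relative to wells lacking test compound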); conditions: Fluo4 calcium flux, DAMGO, at 1 µM; active compounds read high
[7] = target: Short transient receptor potential channel 4 (Mus musculus) (UniProt Q9QUQ5); test: mouse TRPC4 channel activators, dose response, cell-based, HEK293 TRPC4/mu-opioid, Fluo-4 calcium (AID 434937;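 active = primary screen activator hit with a dose response curve and TRPC4 channel activation at any tested dose; inactive = no activation, no dose response, or not a primary hit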)
[8] = target: Short transient receptor potential channel 4 (Mus musculus) (UniProt Q9QUQ5); test: TRPC4 positive allosteric modulators, dose response, cell-based, HEK293 TRPC4/mu-opioid, Fluo-4 calcium, EC20 DAMGO (AID 434941;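 active = earlier screen potentiator hit that boosts the TRPC4 ion channel at some dose, with a dose response; inactive = no potentiation, no dose response, or not a prior hit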;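 also: calcium entry triggered by an EC20 dose of DAMGO at the co-expressed mu-opioid receptor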)
[9] = target: Short transient receptor potential channel 6 (Mus musculus) (UniProt Q61143); test: inhibition of mouse TRPC6 channel, confirmation, selectivity assay for TRPC4 inhibitor project, cell-based, HEK293, membrane potential dye, duplicate (AID 434948;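 active = active in primary screen and both duplicates, each dropping signal beyond three positive-control SD with fluorescence still positive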); conditions: HEK293 TRPC6, membrane potential dye fluorescence, at 10 µM, stimulated with maximal-effect acetylcholine; active compounds read high
Chain of Short transient receptor potential channel 6 (Mus musculus) (Q61143 whole entry, looked up): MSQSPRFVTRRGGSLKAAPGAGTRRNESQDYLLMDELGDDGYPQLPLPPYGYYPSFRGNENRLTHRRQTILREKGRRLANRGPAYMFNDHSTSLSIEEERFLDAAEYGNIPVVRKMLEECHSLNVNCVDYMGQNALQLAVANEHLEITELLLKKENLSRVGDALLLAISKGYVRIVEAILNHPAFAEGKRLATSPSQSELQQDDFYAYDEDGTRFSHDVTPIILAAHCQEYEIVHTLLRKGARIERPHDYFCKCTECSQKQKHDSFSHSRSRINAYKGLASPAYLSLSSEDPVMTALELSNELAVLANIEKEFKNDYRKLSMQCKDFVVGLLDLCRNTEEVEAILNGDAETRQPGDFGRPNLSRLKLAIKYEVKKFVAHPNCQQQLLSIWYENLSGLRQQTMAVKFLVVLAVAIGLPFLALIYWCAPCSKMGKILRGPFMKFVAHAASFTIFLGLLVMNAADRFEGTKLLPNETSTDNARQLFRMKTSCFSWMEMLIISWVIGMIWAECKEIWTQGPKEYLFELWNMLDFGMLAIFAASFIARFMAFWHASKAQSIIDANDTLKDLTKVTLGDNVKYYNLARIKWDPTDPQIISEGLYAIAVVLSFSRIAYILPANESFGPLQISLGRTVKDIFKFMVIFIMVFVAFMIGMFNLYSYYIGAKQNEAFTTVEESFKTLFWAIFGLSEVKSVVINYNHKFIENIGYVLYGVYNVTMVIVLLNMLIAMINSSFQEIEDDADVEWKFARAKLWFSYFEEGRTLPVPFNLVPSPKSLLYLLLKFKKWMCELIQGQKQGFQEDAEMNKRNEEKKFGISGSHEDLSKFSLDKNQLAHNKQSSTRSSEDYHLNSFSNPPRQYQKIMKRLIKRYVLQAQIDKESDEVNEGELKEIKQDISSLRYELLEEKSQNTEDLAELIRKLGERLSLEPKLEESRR

[10] = target: Short transient receptor potential channel 6 (Mus musculus) (UniProt Q61143); test: activation of mouse TRPC6 channel, confirmation, selectivity assay for TRPC4 activator project, cell-based, HEK293, membrane potential dye, duplicate (AID 434950;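 active = membrane potential signal rise above negative control mean plus 3 SD in both duplicates, also active in the earlier TRPC4 screen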;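 as to activation: 0% = buffer only wells and 100% = acetylcholine maximal-effect wells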); conditions: HEK293 TRPC6, membrane potential fluorescence, at 10 µM; active compounds read high
[11] = target: Short transient receptor potential channel 6 (Mus musculus) (UniProt Q61143); test: TRPC6 potentiation by TRPC4 potentiator hits, confirmation, selectivity assay for TRPC4 potentiator project, HEK293 cells, membrane potential dye, duplicate (AID 434952;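 active = compound raising the membrane signal above positive-control mean plus 3 SD in both repeats, and a primary screen hit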); conditions: HEK293 TRPC6, membrane potential dye fluorescence, at 10 µM, maximal acetylcholine added after compound; active compounds read high
[12] = target: Short transient receptor potential channel 4 (Mus musculus) (UniProt Q9QUQ5); test: calcium flux activators in TRPC4/5HT1a cells, counter-screen for TRPC4 activator project, cell-based, second counter screen, HEK293 TRPC4/5HT1a, Fluo-4 (AID 434977;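 active = calcium signal rise above buffer-control mean plus 5 SD in both duplicates, and also a hit in the primary screen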); conditions: Fluo-4 calcium flux, at 10 µM; active compounds read high
[13] = calcium flux inhibitors in TRPC4/5HT1a cells, confirmation, counter-screen for TRPC4 inhibitor project, cell-based, second counter screen, HEK293 TRPC4/5HT1a, Fluo-4 (AID 434978;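 active = primary screen active whose calcium signal fell more than 3 SD beyond the full-serotonin control mean in both duplicate plates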;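 as to outcome: serotonin given first at submaximal then at maximal dose after compound preincubation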); conditions: Fluo-4 calcium flux, at 10 µM, serotonin added to trigger calcium flux; active compounds read high
[14] = test system: TRPC4 (mouse), co-expressed with 5HT1a in HEK293; test: calcium flux potentiators in TRPC4/5HT1a cells, confirmation, counter-screen for TRPC4 potentiator project, cell-based, second counter screen, HEK293 TRPC4/5HT1a, Fluo-4 (AID 434979;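 active = signal rise over 3 SD above mean of control wells given weak agonist, in both repeats and first screen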); conditions: Fluo-4 calcium flux, at 10 µM, serotonin added at its EC20 dose; active compounds read high
[15] = calcium flux activation in mu-opioid HEK293 cells, confirmation, counter-screen for TRPC4 activator project, cell-based, HEK293 mu-opioid receptor line (AID 449723;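 active = hit in primary screen, with calcium signal over 5 SD above buffer well mean in both duplicates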;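 also: counter screen cells carry the mu-opioid receptor alone and lack TRPC4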); conditions: Fluo-4 calcium fluorescence, at 10 µM; active compounds read high
[16] = calcium flux enhancement in mu-opioid HEK293 cells, confirmation, counter-screen for TRPC4 allosteric potentiator project, cell-based, HEK293 mu-opioid receptor line (AID 449724;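 active = calcium signal rise more than 3 SD above the low-dose agonist control mean, in both duplicate plates and the primary screen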); conditions: Fluo-4 calcium flux, at 10 µM, compound added before EC20 DAMGO stimulus; active compounds read high

COC(=O)c1ccc(Nc2cc(C)nc3ccccc23)cc1
active: inhibition [5] 98% | inhibition [9] 50% | inhibition [13] 19.9%
inactive: outcome [1] | outcome [2] | outcome [3] | outcome [4] | outcome [6] | outcome [7] | outcome [8] | outcome [10] | outcome [11] | outcome [12] | outcome [14] | outcome [15] | outcome [16]

CCOc1ccc(-c2cc(NC(=O)c3c(F)cccc3F)c(C(=O)O)s2)cc1
inactive: outcome [1] | outcome [2] | outcome [3] | outcome [4] | outcome [7] | outcome [8] | outcome [9] | outcome [10] | outcome [11] | outcome [12] | outcome [14] | outcome [15] | outcome [16]
active: inhibition [5] 98% | inhibition [6] 41% | inhibition [13] 6.94%

COc1ccc(C(c2nnnn2C2CCCC2)N2CCN(c3ccccc3)CC2)cc1 (centres undefined)
active: inhibition [5] 52%
inactive: outcome [1] | outcome [2] | outcome [3] | outcome [4] | outcome [6] | outcome [7] | outcome [8] | outcome [9] | outcome [10] | outcome [11] | outcome [12] | outcome [13] | outcome [14] | outcome [15] | outcome [16]

CC1(C)CC(NC(=O)c2cc(COc3cccc(C(F)(F)F)c3)on2)CCO1 (centres undefined)
inactive: outcome [1] | outcome [2] | outcome [3] | outcome [4] | outcome [6] | outcome [7] | outcome [8] | outcome [9] | outcome [10] | outcome [11] | outcome [12] | outcome [14] | outcome [15] | outcome [16]
active: inhibition [5] 90% | inhibition [13] 25.2%

CCCCn1c2ccccc2c2nnc(SCCN3CCCCC3)nc21
inactive: outcome [1] | outcome [2] | outcome [3] | outcome [4] | outcome [6] | outcome [7] | outcome [8] | outcome [10] | outcome [11] | outcome [12] | outcome [14] | outcome [15] | outcome [16]
active: inhibition [5] 84% | inhibition [9] 44.5% | inhibition [13] 31.3%

Cn1cc(CN2CCCCC2CO)c(-c2ccc(Oc3ccccc3)cc2)n1 (centres undefined)
active: inhibition [5] 86% | inhibition [6] 41% | inhibition [13] 39.6%
inactive: outcome [1] | outcome [2] | outcome [3] | outcome [4] | outcome [7] | outcome [8] | outcome [9] | outcome [10] | outcome [11] | outcome [12] | outcome [14] | outcome [15] | outcome [16]

N#Cc1c(N2CCCCC2)nc(N)c2c(N)nc3c(c12)CC(c1ccccc1)O3 (centres undefined)
active: inhibition [5] 87% | inhibition [6] 49% | inhibition [13] 31.5%
inactive: outcome [1] | outcome [2] | outcome [3] | outcome [4] | outcome [7] | outcome [8] | outcome [9] | outcome [10] | outcome [11] | outcome [12] | outcome [14] | outcome [15] | outcome [16]

O=C(COC(=O)c1cccc([N+](=O)[O-])c1)c1ccc2c(c1)OCO2
inactive: outcome [1] | outcome [2] | outcome [3] | outcome [4] | outcome [7] | outcome [8] | outcome [9] | outcome [10] | outcome [11] | outcome [12] | outcome [14] | outcome [15] | outcome [16]
active: inhibition [5] 89% | inhibition [6] 59% | inhibition [13] 25.3%

CNc1nc(SCc2ccccc2Cl)nc2c1CCCC2
active: inhibition [5] 90% | inhibition [13] 13.9%
inactive: outcome [1] | outcome [2] | outcome [3] | outcome [4] | outcome [6] | outcome [7] | outcome [8] | outcome [9] | outcome [10] | outcome [11] | outcome [12] | outcome [14] | outcome [15] | outcome [16]

NC(=O)c1nsc(C(=O)N(Cc2ccco2)C(C(=O)NCc2ccc(F)cc2)c2ccc(O)cc2)c1N (centres undefined)
active: inhibition [5] 84% | inhibition [6] 55% | inhibition [13] 25.1%
inactive: outcome [1] | outcome [2] | outcome [3] | outcome [4] | outcome [7] | outcome [8] | outcome [9] | outcome [10] | outcome [11] | outcome [12] | outcome [14] | outcome [15] | outcome [16]

CC1CCN(CCCOc2ccc(OCc3ccccc3)cc2)CC1
inactive: outcome [1] | outcome [2] | outcome [3] | outcome [4] | outcome [6] | outcome [7] | outcome [8] | outcome [9] | outcome [10] | outcome [11] | outcome [12] | outcome [14] | outcome [15] | outcome [16]
active: inhibition [5] 96% | inhibition [13] 22.7%

N#Cc1cccc2c1-c1ccccc1/C2=N/NC(N)=O
active: inhibition [5] 86% | inhibition [6] 81% | inhibition [13] 19.9%
inactive: outcome [1] | outcome [2] | outcome [3] | outcome [4] | outcome [7] | outcome [8] | outcome [9] | outcome [10] | outcome [11] | outcome [12] | outcome [14] | outcome [15] | outcome [16]

Cc1ccc(NC(=O)CN2CCc3ccccc3C2)cc1S(=O)(=O)N1CCOCC1
inactive: outcome [1] | outcome [2] | outcome [3] | outcome [4] | outcome [7] | outcome [8] | outcome [9] | outcome [11] | outcome [12] | outcome [13] | outcome [14] | outcome [15] | outcome [16]
active: inhibition [5] 92% | inhibition [6] 46% | activation [10] 30.5%

CN(CC1CCCN(CCc2cccc(C(F)(F)F)c2)C1)C(=O)c1cc2ccccc2o1 (centres undefined)
inactive: outcome [1] | outcome [2] | outcome [3] | outcome [4] | outcome [6] | outcome [7] | outcome [8] | outcome [9] | outcome [10] | outcome [11] | outcome [12] | outcome [14] | outcome [15] | outcome [16]
active: inhibition [5] 85% | inhibition [13] 1.18%

Source: PubChem BioAssay
